Structures are written as SMILES. Inconclusive results are not listed. A call without a number means that no potency is given here. Active and inactive are the calls of the source. Unless noted, the call rests on the fitted dose curve; in most records, active means well fitted curve in the direction sought with a large enough effect in the repeat runs; inconclusive means weak or mixed curves; inactive means no such curve, though single readings can be large; an effect the other way counts as inactive or inconclusive.

The nature of one experiment: qHTS assay to identify small molecule antagonists of the TGF-beta/Smad signaling pathway - cell viability counter screen (AID 1346824). Further: nearly all actives have a fitted effect of over 50% in size. Conditions: SBE-bla HEK293T viability, CellTiter-Glo luminescence; series mostly up to 76.8 µM. In short, it runs like this: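 SBE-bla HEK 293T cells, incubated overnight, then compound plus 0.25 ng/mL TGF-beta1 (stock added) for 5 hr at 37 C. Viability was read in the same wells by CellTiter-Glo luminescence after 30 min at room temperature.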
Regarding `O=C1NCC2(CCN(CCc3ccccc3)CC2)O1`, the Potency entry is “inactive”.
The same measure, in the same setting: the result for `c1ccc2c(c1)CCCC2C1=NCCN1` (stereo unspecified) reads “inactive”.
The same measure, in the same setting: the result for `Cc1cccc(O)c1C` reads “inactive”; that for `NC(=Nc1ccccc1)Nc1ccccc1`, “inactive”; that for `CCc1cc(C(C)(C)C)c(O)c(C(C)(C)C)c1`, “inactive”.
With `CC1=C(C=O)C(C)(C)CC=C1`, the Potency entry is “inactive”.
`O=C(O)CCc1ccccc1`: the Potency result was “inactive”.
Take `NCCCCCC(=O)O`: the Potency entry is “inactive”.
In the case of `CC(=O)OCCOCCOCCOC(C)=O`, the Potency entry was “inactive”.
In the case of `Nc1nc2ccccc2[nH]1`, the Potency result was “inactive”.
Still for that read-out and setting: the entry for `c1cnc2cc3c(cc2n1)C1CNCC3C1` is “inactive”; for `OCC(CO)N[C@H]1C[C@](O)(CO)[C@@H](O)[C@H](O)[C@H]1O` it is “inactive”; for `Cc1occc(=O)c1OC(=O)C(C)C` it is “inactive”.
The same measure, in the same setting: the entry for `OCCN1CCNCC1` is “inactive”.
Still for that read-out and setting: the entry for `CCC(=O)/C=C/C1C(C)=CCCC1(C)C` (stereo unspecified) is “inactive”; for `CC[C@@H](N)CO` it is “inactive”; for `C=CS(=O)(=O)O` it is “inactive”.
For `Clc1ccc2c(c1)C(N1CCNCC1)=Nc1ccccc1O2`, the Potency entry was “inactive”.
For the compound `CC(C)(C)c1ccccc1`, the Potency result was “inactive”.
Same read-out and setting: the entry for `CCCCOCCOC(=O)c1ccccc1C(=O)OCCOCCCC` is “inactive”; for `CC(C)CCOC(=O)c1ccc(N(C)C)cc1` it is “inactive”; for `CC(C)(C)NCC(O)COc1ccccc1OCC1CCCO1` (stereo unspecified) it is “inactive”.
`CC1COC(=O)O1` (stereo unspecified): the Potency entry is “inactive”.
Consider `C=CC(=O)OCCCCCCOC(=O)C=C`, for which the Potency entry was “inactive”.
Still for that read-out and setting: the result for `CCN1CCCC1CNC(=O)c1cc(S(=O)(=O)CC)c(N)cc1OC` (stereo unspecified) reads “inactive”; that for `CCCCN(CCO)CCCC`, “inactive”.
As for `CC(=O)CC(C)=O`, the Potency result is “inactive”.
Still for that read-out and setting: the entry for `O` is “inactive”.
Same read-out and setting: the result for `CCOC(=O)C(C)C(C)=O` (stereo unspecified) reads “inactive”; that for `CC(=O)Nc1ccc(C(=O)CCl)cc1`, “inactive”.
Same read-out and setting: the entry for `COC(=O)/C=C/c1ccccc1` is “inactive”.
For `C[N+]1([O-])CCOCC1`, the Potency result is “inactive”.
With `CCN(CC)C(=O)Nc1ccc(OCC(O)CNC(C)(C)C)c(C(C)=O)c1` (stereo unspecified), the Potency entry is “inactive”.
For the compound `Cc1cc(C(C)(C)C)c(O)c(C(C)(C)C)c1`, the Potency entry is “inactive”.
Regarding `CCOc1ccccc1C(N)=O`, the Potency result is “inactive”.
In the case of `O=C(O[C@@H]1Cc2c(O)cc(O)cc2O[C@@H]1c1cc(O)c(O)c(O)c1)c1cc(O)c(O)c(O)c1`, the Potency entry was “inactive”.
For `O=C1CC2(CCCC2)CC(=O)N1CCCCN1CCN(c2ncccn2)CC1`, the Potency result is “inactive”.

The nature of another experiment: qHTS assay to identify small molecule agonists of the TGF-beta/Smad signaling pathway - cell viability counter screen (AID 1346829). Further: top concentration of the series differs between compounds; nearly all actives have a fitted effect of over 45% in size. The conditions noted are these: SBE-bla HEK293T viability, CellTiter-Glo luminescence, 5 h; series mostly up to 76.8 µM. In short, it runs like this:
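In parallel with the Smad reporter read, viability of HEK 293T cells stably carrying SBE-bla is quantified by ATP luminescence following 5 hr compound treatment.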
Turning to `O=C1NCC2(CCN(CCc3ccccc3)CC2)O1`, the Potency entry was “inactive”.
As to `c1ccc2c(c1)CCCC2C1=NCCN1` (stereo unspecified), the Potency result was “inactive”.
With `Cc1cccc(O)c1C`, the Potency entry is “inactive”.
Turning to `NC(=Nc1ccccc1)Nc1ccccc1`, the Potency result is “inactive”.
For `CCc1cc(C(C)(C)C)c(O)c(C(C)(C)C)c1`, the Potency result was “inactive”.
Same read-out and setting: the entry for `CC1=C(C=O)C(C)(C)CC=C1` is “inactive”; for `O=C(O)CCc1ccccc1` it is “inactive”.
Take `NCCCCCC(=O)O`: the Potency result was “inactive”.
In the case of `CC(=O)OCCOCCOCCOC(C)=O`, the Potency entry is “inactive”.
Consider `Nc1nc2ccccc2[nH]1`, for which the Potency result was “inactive”.
Still for that read-out and setting: the result for `c1cnc2cc3c(cc2n1)C1CNCC3C1` reads “inactive”.
For the compound `OCC(CO)N[C@H]1C[C@](O)(CO)[C@@H](O)[C@H](O)[C@H]1O`, the Potency result is “inactive”.
On to `Cc1occc(=O)c1OC(=O)C(C)C`, for which the Potency entry is “inactive”.
For the compound `OCCN1CCNCC1`, the Potency entry is “inactive”.
Consider `CCC(=O)/C=C/C1C(C)=CCCC1(C)C` (stereo unspecified), for which the Potency entry was “inactive”.
Still for that read-out and setting: the result for `CC[C@@H](N)CO` reads “inactive”; that for `C=CS(=O)(=O)O`, “inactive”.
Same read-out and setting: the entry for `Clc1ccc2c(c1)C(N1CCNCC1)=Nc1ccccc1O2` is “inactive”; for `CC(C)(C)c1ccccc1` it is “inactive”; for `CCCCOCCOC(=O)c1ccccc1C(=O)OCCOCCCC` it is “inactive”.
As for `CC(C)CCOC(=O)c1ccc(N(C)C)cc1`, the Potency result was “inactive”.
As for `CC(C)(C)NCC(O)COc1ccccc1OCC1CCCO1` (stereo unspecified), the Potency result is “inactive”.
`CC1COC(=O)O1` (stereo unspecified): the Potency result is “inactive”.
The same measure, in the same setting: the result for `C=CC(=O)OCCCCCCOC(=O)C=C` reads “inactive”; that for `CCN1CCCC1CNC(=O)c1cc(S(=O)(=O)CC)c(N)cc1OC` (stereo unspecified), “inactive”.
Same read-out and setting: the result for `CCCCN(CCO)CCCC` reads “inactive”; that for `CC(=O)CC(C)=O`, “inactive”; that for `O`, “inactive”.
Still for that read-out and setting: the result for `CCOC(=O)C(C)C(C)=O` (stereo unspecified) reads “inactive”; that for `CC(=O)Nc1ccc(C(=O)CCl)cc1`, “inactive”.
Consider `COC(=O)/C=C/c1ccccc1`, for which the Potency result was “inactive”.
For `C[N+]1([O-])CCOCC1`, the Potency result was “inactive”.
Turning to `CCN(CC)C(=O)Nc1ccc(OCC(O)CNC(C)(C)C)c(C(C)=O)c1` (stereo unspecified), the Potency result was “inactive”.
The same measure, in the same setting: the entry for `Cc1cc(C(C)(C)C)c(O)c(C(C)(C)C)c1` is “inactive”; for `CCOc1ccccc1C(N)=O` it is “inactive”; for `O=C(O[C@@H]1Cc2c(O)cc(O)cc2O[C@@H]1c1cc(O)c(O)c(O)c1)c1cc(O)c(O)c(O)c1` it is “inactive”.
For the compound `O=C1CC2(CCCC2)CC(=O)N1CCCCN1CCN(c2ncccn2)CC1`, the Potency result was “inactive”.

Another experiment is described as follows: qHTS assay to identify small molecule agonists of the TGF-beta/Smad signaling pathway (AID 1346859; active means well fitted activation curve with a large enough effect in the signal ratio in the repeat runs, not every such curve was filed as active; the % refers to the signal ratio). The conditions noted are these: SBE-bla HEK293T, TGF-beta/Smad beta-lactamase reporter, 5 h; series mostly up to 76.8 µM. In short, it runs like this:
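Read-out: fluorescence at 460 and 530 nm (405 nm excitation) after a 2 hr room-temperature incubation with beta-lactamase FRET substrate. SBE-bla HEK 293T cells had been treated with test compounds for 5 hr at 37 C.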
As for `O=C1NCC2(CCN(CCc3ccccc3)CC2)O1`, the outcome was inactive.
Still for that read-out and setting: the result for `c1ccc2c(c1)CCCC2C1=NCCN1` (stereo unspecified) reads “inactive”.
On the same count and under the same terms, the entry for `Cc1cccc(O)c1C` is “inactive”.
Same read-out and setting: the result for `NC(=Nc1ccccc1)Nc1ccccc1` reads “inactive”; that for `CCc1cc(C(C)(C)C)c(O)c(C(C)(C)C)c1`, “inactive”.
`CC1=C(C=O)C(C)(C)CC=C1`: the call was inactive.
Consider `O=C(O)CCc1ccccc1`, for which the call was inactive.
Same read-out and setting: the entry for `NCCCCCC(=O)O` is “inactive”; for `CC(=O)OCCOCCOCCOC(C)=O` it is “inactive”; for `Nc1nc2ccccc2[nH]1` it is “inactive”.
Take `c1cnc2cc3c(cc2n1)C1CNCC3C1`: the compound was called inactive.
The same measure, in the same setting: the entry for `OCC(CO)N[C@H]1C[C@](O)(CO)[C@@H](O)[C@H](O)[C@H]1O` is “inactive”.
On to `Cc1occc(=O)c1OC(=O)C(C)C`, for which the compound was called inactive.
As for `OCCN1CCNCC1`, the compound was called inactive.
As to `CCC(=O)/C=C/C1C(C)=CCCC1(C)C` (stereo unspecified), the call was inactive.
Take `CC[C@@H](N)CO`: the result was inactive.
On the same count and under the same terms, the entry for `C=CS(=O)(=O)O` is “inactive”.
On the same count and under the same terms, the result for `Clc1ccc2c(c1)C(N1CCNCC1)=Nc1ccccc1O2` reads “inactive”.
Regarding `CC(C)(C)c1ccccc1`, the compound was classed as inactive.
Still for that read-out and setting: the entry for `CCCCOCCOC(=O)c1ccccc1C(=O)OCCOCCCC` is “inactive”.
The same measure, in the same setting: the entry for `CC(C)CCOC(=O)c1ccc(N(C)C)cc1` is “inactive”.
Still for that read-out and setting: the result for `CC(C)(C)NCC(O)COc1ccccc1OCC1CCCO1` (stereo unspecified) reads “inactive”.
With `CC1COC(=O)O1` (stereo unspecified), the result was inactive.
With `C=CC(=O)OCCCCCCOC(=O)C=C`, the outcome was inactive.
As to `CCN1CCCC1CNC(=O)c1cc(S(=O)(=O)CC)c(N)cc1OC` (stereo unspecified), the compound was called inactive.
On the same count and under the same terms, the entry for `CCCCN(CCO)CCCC` is “inactive”.
Same read-out and setting: the result for `CC(=O)CC(C)=O` reads “inactive”.
Same read-out and setting: the entry for `O` is “inactive”; for `CCOC(=O)C(C)C(C)=O` (stereo unspecified) it is “inactive”.
Take `CC(=O)Nc1ccc(C(=O)CCl)cc1`: the call was inactive.
For `COC(=O)/C=C/c1ccccc1`, the call was inactive.
Take `C[N+]1([O-])CCOCC1`: the call was inactive.
On the same count and under the same terms, the entry for `CCN(CC)C(=O)Nc1ccc(OCC(O)CNC(C)(C)C)c(C(C)=O)c1` (stereo unspecified) is “inactive”; for `Cc1cc(C(C)(C)C)c(O)c(C(C)(C)C)c1` it is “inactive”; for `CCOc1ccccc1C(N)=O` it is “inactive”.
The same measure, in the same setting: the entry for `O=C(O[C@@H]1Cc2c(O)cc(O)cc2O[C@@H]1c1cc(O)c(O)c(O)c1)c1cc(O)c(O)c(O)c1` is “inactive”; for `O=C1CC2(CCCC2)CC(=O)N1CCCCN1CCN(c2ncccn2)CC1` it is “inactive”.

Values taken from PubChem BioAssay (Tox21).
